WT yeast gro inh – growth inhibition of WT yeast, mitochondrial fusion screen | mitochondrial fusion phenotypic screen, WT strain | inhibition, % at 10 µM | 190,000 compounds, 2.1% hits; in the data active = inhibition above about 58%; tested in S. cerevisiae
INS promoter inh – TRM-6 insulin promoter activity inhibition; TRM-6 cells (human fetal islet line), insulin promoter-eGFP reporter, imaging; reporter expression induced with tamoxifen; inhibition, % at 2 µM; 130,000 compounds, 0.9% hits; AID 1273;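 active = inhibition above the mean plus 3 SD, with well images judged a real hit on visual review, cut at about 60% in these data, passing the limit was not always enough; inconclusive = inhibition over the cutoff but images rejected on review; inactive = inhibition not above the cutoff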
Ins promoter up – MIN6 insulin promoter up-regulation | MIN6 insulin promoter-GFP reporter, high-content imaging; active compounds read high | z-score at 5 µM | 190,000 compounds, 0.3% hits;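 active = z-score above 3 at 5 µM with at least 500 cells counted in the well; inconclusive = wells under 500 cells, flagged as cytotoxic or low count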
Lmaj promast – reduces viability of Leishmania major promastigotes; inhibition, % at 10 µM; 200,000 compounds, 9% hits; resazurin fluorescence viability; in the data active = inhibition above about 50%;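 note: promastigotes grown with compound for 44 hours at 28 °C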
ROMK primary – modulators of human ROMK potassium channel | P48048 | Tet-inducible ROMK, thallium flux fluorescence; actives lie on both sides | B-score at 10 µM | 130,000 compounds, 2% hits | AID 1918;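 active = signal ratio slope over the read window, or its plate-corrected B-score, at least 3 SD from the plate mean, either direction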;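 note: B-score of the F/F0 ratio slope over 7 to 12 s after thallium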
KCC2 mod – KCC2 (human) Cl- transport modulation; B-score of Tl+ flux slope (higher = more flux/activation; lower = inhibition) at 10 µM; 190,000 compounds, 2.2% hits; Q9H2X9; KCC2 cells, thallium flux FluoZin-2 fluorescence;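 active = thallium flux slope and its plate-corrected score both differing from the plate sample mean at a set confidence after two filtering rounds, in either direction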;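 note: slope of fluorescence scaled to starting intensity during 10 to 20 s after thallium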
Target sequence (Q9H2X9 whole entry, looked up): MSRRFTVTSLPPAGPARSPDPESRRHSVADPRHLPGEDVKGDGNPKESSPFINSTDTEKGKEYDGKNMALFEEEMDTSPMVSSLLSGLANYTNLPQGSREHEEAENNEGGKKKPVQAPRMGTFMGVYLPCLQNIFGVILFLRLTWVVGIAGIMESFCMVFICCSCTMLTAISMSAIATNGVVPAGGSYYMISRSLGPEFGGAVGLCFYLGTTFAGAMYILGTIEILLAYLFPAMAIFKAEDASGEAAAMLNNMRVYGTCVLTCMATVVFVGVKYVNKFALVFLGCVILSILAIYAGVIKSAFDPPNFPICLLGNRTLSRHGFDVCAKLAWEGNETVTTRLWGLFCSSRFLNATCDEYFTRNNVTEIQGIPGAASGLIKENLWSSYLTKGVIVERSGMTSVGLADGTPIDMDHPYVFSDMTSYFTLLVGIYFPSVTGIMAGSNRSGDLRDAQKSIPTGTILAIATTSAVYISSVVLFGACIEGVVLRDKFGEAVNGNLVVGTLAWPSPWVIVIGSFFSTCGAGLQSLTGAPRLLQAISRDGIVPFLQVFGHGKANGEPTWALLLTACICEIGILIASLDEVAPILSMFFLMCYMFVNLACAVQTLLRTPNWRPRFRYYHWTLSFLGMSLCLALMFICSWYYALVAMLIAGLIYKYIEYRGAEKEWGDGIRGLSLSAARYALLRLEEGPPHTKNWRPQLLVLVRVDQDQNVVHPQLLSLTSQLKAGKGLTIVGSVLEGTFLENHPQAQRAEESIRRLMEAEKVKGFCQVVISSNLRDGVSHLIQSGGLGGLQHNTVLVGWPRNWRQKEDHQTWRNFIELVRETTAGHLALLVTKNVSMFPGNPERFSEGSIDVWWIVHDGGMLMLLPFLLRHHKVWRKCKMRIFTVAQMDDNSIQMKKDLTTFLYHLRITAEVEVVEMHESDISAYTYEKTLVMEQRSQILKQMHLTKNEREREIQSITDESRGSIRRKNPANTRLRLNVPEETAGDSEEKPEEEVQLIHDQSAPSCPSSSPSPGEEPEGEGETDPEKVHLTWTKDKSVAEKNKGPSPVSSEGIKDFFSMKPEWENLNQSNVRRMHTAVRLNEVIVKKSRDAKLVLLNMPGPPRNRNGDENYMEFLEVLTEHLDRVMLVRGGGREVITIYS
ROMK retest – confirmation of human ROMK potassium channel modulators; shares compounds with ROMK primary; 3,000 compounds, 54% hits; normalized thallium flux (F/F0 slope) at 10 µM; AID 1917; ROMK thallium flux, fluorescence ratio; active compounds read low;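 active = Flux at 10 µM at least 3 SD below or above vehicle control mean in one or both replicates; inconclusive = no clear call, values can overlap the other calls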
Hits are given with their value; n = inactive; u = inconclusive; x = no result given. This is a sample that favours compounds with a hit; in the whole collection about 12% have one here.

SMILES | WT yeast gro inh | INS promoter inh | Ins promoter up | Lmaj promast | ROMK primary | KCC2 mod | ROMK retest
COc1cc(/C=C(/C#N)C(=O)Nc2ccccc2)c(Br)cc1OCc1ccc(C(=O)O)cc1 | x | x | x | x | -5 | n | 0.055
Cc1cc(C)c(C)c(C(=O)CSc2nnc(C)c(=O)[nH]2)c1C | n | n | n | n | n | n | x
CC(=O)Nc1ccc(-c2nc3c(C)cccc3[nH]2)cc1 | n | n | n | n | n | x | x
CCOc1cc(/C=N/n2cnnc2)cc(Br)c1O | n | n | n | n | x | n | n
Cc1ccc(Cl)cc1NC(=O)CCC(=O)O | x | x | n | x | x | n | x
Cc1[nH]n(-c2ccc(C(=O)O)cc2)c(=O)c1CCO | n | n | n | n | 3.8 | n | n
COc1ccc(-n2c(SCc3ccc([N+](=O)[O-])cc3)nnc2-c2ccccc2)cc1 | n | x | x | n | x | n | x
COc1ccc(NS(=O)(=O)c2ccc(N3CCCC3=O)cc2)cn1 | n | n | n | n | 2.3 | n | n
c1ccc(Oc2nc(Oc3ccccc3)nc(N3CCOCC3)n2)cc1 | n | x | n | n | -3.6 | n | u
CC(=O)c1ccc(O)c(CO)c1 | n | x | x | n | n | n | n
N#Cc1cc2cc3ccccc3nc2n2c(=O)c3ccccc3nc12 | n | n | n | n | x | n | 0.056
CC(C)(C)N(NC(=O)Nc1ccc(Cl)c(Cl)c1)C(=O)c1ccccc1 | n | n | n | n | x | n | n
CC1CCCCC1NC(=O)COC(=O)c1ccc(S(=O)(=O)N2CCOCC2)cc1 (stereo not given) | n | x | n | n | n | n | x
CCOc1cc(NC(=S)NCCCN2CCOCC2)c(OCC)cc1NC(=O)c1ccccc1C | n | n | n | n | n | n | x
COc1ccc(-c2ccnc(-c3ccc(O)cc3)n2)cc1 | n | x | n | n | 3.2 | n | n
CSc1nsc(SC)c1C(=O)N1CCN(S(=O)(=O)c2ccc(C)cc2)C1C(C)C (stereo not given) | n | n | x | n | -3.5 | n | 0.064
CC(C)c1ccc2oc(-c3ccc(N)cc3)nc2c1 | n | n | n | n | x | n | n
COc1cccc(/C=N/N2CCN(c3ccccc3OC)CC2)c1 | n | n | n | n | x | x | x
NC(=O)c1ccccc1Br | x | x | n | x | n | n | x
CCCNC(=O)CCNC(=O)c1ccc(C(C)(C)C)cc1 | n | x | n | n | n | n | x
COc1cccc(/C(O)=C/c2nc3ccc(C(=O)NCCc4cccc(C)c4)cc3[nH]c2=O)c1 | n | x | n | n | x | n | 0.0624
C=CCc1cccc2cc(NC(C)=O)c(=O)oc12 | n | n | n | n | n | n | x
Cc1nn(CCCC(=O)N2CCN(c3ccc(F)cc3)CC2)c(C)c1[N+](=O)[O-] | n | n | n | n | -5.98 | n | 0.0541
O=C(CCn1c2c(c3ccccc31)CCCC2)NNC(=O)c1cccc([N+](=O)[O-])c1 | n | n | n | n | n | n | x
CCC(=O)NC1OC(CO)C(O)C(O)C1O (stereo not given) | n | x | n | n | -2.4 | n | n
SMILES | WT yeast gro inh | INS promoter inh | Ins promoter up | Lmaj promast | ROMK primary | KCC2 mod | ROMK retest
COc1ccccc1C1SCCN1S(=O)(=O)c1cccc(C(F)(F)F)c1 (stereo not given) | n | n | n | n | -4.3 | n | 0.066
Cc1cccc(NS(=O)(=O)c2ccc3[nH]c(=O)cc(C(=O)OC(C)C(=O)Nc4ccc([N+](=O)[O-])cc4)c3c2)c1 (stereo not given) | n | x | n | n | -3.1 | n | u
Brc1ccc(-c2ccc(/C=N/Nc3nc(N4CCOCC4)nc(N4CCOCC4)n3)o2)cc1 | n | n | n | n | n | n | n
COc1ccccc1NC(=O)/C=C/c1ccc2c(c1)OCO2 | n | x | n | n | 5.13 | n | n
Cc1ccc2cc(C#N)c(SCC(=O)NNC(=O)Cc3ccccc3)nc2c1 | n | x | n | n | x | n | x
CCOc1ccc(C(=O)OCC(=O)c2c(N)n(C)c(=O)n(C)c2=O)cc1OCC | n | n | x | n | n | x | x
Cc1nc2nc(-c3cccnc3)[nH]n2c(=O)c1Cc1ccccc1 | n | n | n | n | x | n | x
Cc1ccc(C(=O)NC(=S)N2CCN(c3ccccc3F)CC2)cc1 | n | n | n | n | 3.4 | x | 0.1
Cn1cnnc1SCc1ccc(C(=O)NN)cc1 | n | x | n | n | n | n | x
CC1(C)CC(Nc2ccc(C(F)(F)F)cc2[N+](=O)[O-])CC(C)(C)N1 | n | x | n | n | -2.6 | n | 0.055

Screening results deposited in PubChem by several laboratories.
